# An excerpt weighted towards active compounds, which were near 4.1% of everything screened.
# AMA1 RON2 block = qHTS for Inhibitors of AMA1-RON; Towards Development of Antimalarial Drug Lead: Primary Screen; Plasmodium falciparum AMA1 (3D7) - RON2 peptide interaction; AlphaScreen AMA1-biotinylated RON2 peptide binding; Potency, µM (series often up to 58.2 µM), without a hit: at the top dose activity change, negative = inhibition, most hits filed as inhibitors; 360,000 compounds, 0.2% hits; AID 720542, 2013;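 also: 0% = vehicle wells and -100% = peptide control; nearly all actives have a fitted effect of over 45% in size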
#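 AMA1 (3D7) with his tag at 25 nM final met compounds first, then biotinylated RON2 peptide at 25 nM; detection used donor plus acceptor beads, 10 µg/mL apiece, read by AlphaScreen after 30 min at room temperature.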
# Sm TGR block = qHTS Assay for the Inhibitors of Schistosoma Mansoni Peroxiredoxins | Schistosoma mansoni thioredoxin glutathione reductase (TGR), Q962Y6 | purified TGR, DTNB reduction, TNB absorbance 405 nm | Potency, µM (highest dose often 114 µM), inactives show top-dose activity change, negative = inhibition, most hits filed as inhibitors | 360,000 compounds, 3% hits | AID 485364, 2010; also: nearly all actives have a fitted effect of over 60% in size
#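 First, TGR (20 nM dispensed) and NADPH were mixed with compound. Second, a 15 min room-temperature incubation followed. Third, further NADPH and then DTNB were added to start the reaction. Finally, TNB absorbance was monitored kinetically.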
# AmpC inh detg = qHTS Inhibitors of AmpC Beta-Lactamase (assay with detergent) | 370,000 compounds, 0.041% hits | AmpC hydrolysis of nitrocefin, absorbance 480 nm, 0.01% Triton | Potency, µM (doses to about 114 µM), without a hit: top-dose activity change, negative = inhibition, usual class: inhibitors | P00811;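 also: 0% = no-compound wells and -100% = no-enzyme wells; nearly all actives have a fitted effect of over 25% in size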
# Target sequence (P00811 whole entry, looked up): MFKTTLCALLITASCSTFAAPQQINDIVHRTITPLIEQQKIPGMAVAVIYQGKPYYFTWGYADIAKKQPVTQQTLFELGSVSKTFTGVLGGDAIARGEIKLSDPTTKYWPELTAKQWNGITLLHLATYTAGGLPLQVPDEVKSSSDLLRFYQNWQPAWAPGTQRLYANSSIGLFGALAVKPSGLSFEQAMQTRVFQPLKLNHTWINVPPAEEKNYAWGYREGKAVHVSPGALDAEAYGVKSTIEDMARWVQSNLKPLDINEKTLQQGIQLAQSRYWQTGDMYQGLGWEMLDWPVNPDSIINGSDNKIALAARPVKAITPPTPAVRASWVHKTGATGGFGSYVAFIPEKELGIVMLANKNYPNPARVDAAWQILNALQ
#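 AmpC (5.3 nM in the dispensed reagent) in 20 mM phosphate pH 7.0 with 0.01% (detergent screen) or 0.0001% Triton X-100 was preincubated with compounds for 15 min at room temperature. Nitrocefin was then added from an 800 uM solution, and hydrolysis was followed at 480 nm.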
# AmpC no deterg = qHTS Inhibitors of AmpC Beta-Lactamase (assay without detergent) | Potency, µM (highest dose often 57.1 µM), for inactives: at the top dose activity change, negative = inhibition, hits mostly inhibitors | AID 485341, 2010 | AmpC nitrocefin hydrolysis, absorbance 480 nm, 0.0001% Triton | 330,000 compounds, 0.52% hits;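 also: plate controls were no compound for no effect and no enzyme for full effect; nearly all actives have a fitted effect of over 20% in size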
#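 20 mM phosphate pH 7.0 + 0.01% (detergent screen) or 0.0001% Triton X-100; 5.3 nM AmpC reagent; cpd preinc 15 min RT; nitrocefin (800 uM stock) to start; A480 q20 s × 4 min; Activity was normalised to no-enzyme and no-compound control wells.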
# FMDV inh = High Throughput Screening for Foot and Mouth Disease Virus Antivirals. AID 1159524, 2015. 410,000 compounds, 1.2% hits. FMDV antiviral cell-based qHTS. Potency, µM (doses to about 57.9 µM), inactives show top-dose activity change, negative = inhibition, most hits filed as inhibitors; calls by dose curve; tested in HEK293T cells; also: read-out not given here; nearly all actives have a fitted effect of over 45% in size
# * = called active by the depositor; ? = inconclusive; / = not tested or not shown. Unless noted, calls follow the shape of the dose curve; as a rule, active = well fitted curve in the direction sought with a large enough effect; inconclusive = small, poorly fitted or top-dose-only effect, or another doubt; inactive = no such curve, though single readings can be large; an effect the other way counts as inactive or inconclusive. Unless noted, % is scaled to controls: 0 for no effect and ±100 for the full control effect; potency is read from the fitted curve at half-maximal effect.
SMILES,AMA1 RON2 block,Sm TGR block,AmpC inh detg,AmpC no deterg,FMDV inh
Clc1ncnc2c1oc1ccccc12,3.1%,-32.2%,0.6%,0.282µM*,58.0%
NC(=O)Nn1c(CCC(=O)O)ccc1-c1ccc(Br)cc1,-3.4%,14.1µM*,?,-18.6%,0.3%
CCOC(=O)C/C(C)=N/NC(=O)CN(c1ccc(Br)cc1)S(=O)(=O)c1ccccc1,83.8%,-6.5%,-0.7%,22.4µM*,-9.5%
COc1ccc([N+](=O)[O-])c(S(=O)(=O)c2ccc(Cl)cc2)n1,-12.1%,?,-15.5%,-46.4%,12.6µM*
Cc1cccc(N(Cc2cc3ccccc3[nH]c2=O)C(=O)c2ccco2)c1C,4.4%,-21.2%,-5.9%,-8.9%,-13.7%
CN(C)CCNc1nc(-c2ccco2)c2c(c1C#N)CC(C)(C)OC2,18.2%,-1.9%,-9.0%,1.5%,-12.1%
O=C(O)/C(=C\c1ccc(-c2ccccc2[N+](=O)[O-])o1)c1ccccc1,-11.1%,35.5µM*,?,-29.4%,6.4%
COc1ccc(NC(=O)c2c(NCc3cccs3)sc3c2CCCCC3)c(OC)c1,/,5.62µM*,2.7%,/,16.0%
Nc1ncnc(Sc2ccccc2)c1[N+](=O)[O-],-1.2%,12.6µM*,2.0%,-15.6%,-6.3%
Cc1ccc2c(c1)N(Cc1cccc(F)c1)C(=O)C(C)O2 (centres undefined),14.1%,3.7%,-10.7%,-20.9%,2.1%
CC(C)C(C(=O)NCC1CCCO1)N(Cc1ccccc1)C(=O)CNS(=O)(=O)c1ccccc1 (centres undefined),-5.9%,7.08µM*,-10.0%,24.8%,-4.6%
Cc1nc(CS(=O)(=O)c2ccc(Cl)cc2)cc(Sc2ccccc2Cl)n1,2.9%,6.6%,5.0%,3.55µM*,?
Cc1ccccc1C(=O)Nc1ccc(C(=O)OCc2cc(=O)n3nc(C4CC4)sc3n2)cc1,/,-1.5%,2.5%,/,12.6µM*
O=C(/C=C/c1ccc(O)c(O)c1)OC(Cc1ccc(O)c(O)c1)C(=O)O (centres undefined),-9.1%,35.5µM*,?,-53.2%,-21.5%
CN1C(=O)C(Cl)(Cl)C(=O)c2ccccc21,4.1%,0.0%,?,-23.4%,28.2µM*
O=[N+]([O-])c1cccnc1S(=O)(=O)c1ccccc1,1.6%,0.316µM*,0.8%,-4.4%,22.4µM*
Cc1ccc(C)n1-c1ccc(C(=O)Nc2ccccc2F)cc1,3.3%,50.1µM*,7.6%,-29.7%,30.1%
CC(=O)c1ccc(NC(=O)C2CCC(CNS(=O)(=O)c3cccs3)CC2)cc1 (centres undefined),/,-4.4%,13.3%,/,-5.1%
COc1ccc(-c2cc(C)cc3c2OC(CNC(=O)/C=C/c2ccncc2)C3)nn1 (centres undefined),/,/,/,/,-16.7%
O=C(CN1C(=O)S/C(=C\c2ccccc2)C1=O)NNC(=O)c1ccccc1O,4.1%,-2.4%,?,-35.4%,7.7%
O=C(NN=C1CCCC1)c1ccc(Cl)cc1,38.5%,0.0%,-6.0%,-38.5%,19.8%
CN(C)c1ccc(Sc2ccc3nc(N)nc(N)c3c2)cc1,10µM*,/,/,/,-29.8%
COc1cc(NC(=O)COc2cccc3c2OC(C)(C)C3)cc(OC)c1OC,8.3%,-4.7%,-0.4%,40.1%,22.4µM*
COc1ccc(-n2nc3c(c2NC(=O)c2cc4ccccc4o2)CS(=O)(=O)C3)cc1,8.0%,50.1µM*,-3.4%,-15.1%,-12.1%
C=Cc1ccc(C(=O)N2CCc3c(cnc(C)c3CNC(=O)c3ccc4c(c3)OCO4)C2)cc1,/,/,/,/,-4.1%
SMILES,AMA1 RON2 block,Sm TGR block,AmpC inh detg,AmpC no deterg,FMDV inh
OC1CCN(Cc2ccc3c(c2)CN(C/C=C/c2ccco2)CCO3)CC1,/,/,/,/,-6.0%
CCOC(=O)C1CCCN(c2c(N3CCC(N4CCCCC4)CC3)c(=O)c2=O)C1 (centres undefined),0.2%,89.1µM*,-12.5%,-20.1%,-18.6%
CN(C)c1ccc(NC(=O)CN2C(=O)c3ccccc3Sc3ccc(C(=O)N4CCCC4)cc32)cc1,/,4.3%,7.2%,/,0.9%
CC(C)COCC1CC2(CC(C)(c3csc(N)n3)OC2=O)C(=O)O1 (centres undefined),-12.8%,?,-12.6%,-24.2%,8.9%
CC1(C)Cc2c(C#N)c(N3CCCC3)nc(-c3ccco3)c2CO1,/,3.55µM*,-9.9%,15.5%,/
CCc1ccc(Oc2nc3c(C)cccn3c(=O)c2/C=C(\C#N)c2nc3ccccc3s2)cc1,/,0.5%,19.2%,/,-19.1%
CCCc1cc(=O)[nH]c(Nc2ccccc2O)n1,/,-31.9%,19.3%,/,6.0%
CC(C)=NNc1nc2c(c(=O)n(C)c(=O)n2C)n1C,84.8%,-1.1%,-10.0%,7.5%,-1.3%
C#CCNC(=O)C1=C[C@@H](c2ccc(Br)cc2)C[C@@H](OCc2ccc(CO)cc2)O1,-1.9%,44.7µM*,9.7%,100.1%,11.4%
Cn1c2cc(B(O)O)sc2c2cnn(Cc3c(F)cccc3F)c(=O)c21,/,-14.3%,2.51µM*,5.62µM*,/
COCCn1c(=O)c(-c2ccc(F)cc2)nc2cnc(N(C)C)nc21,/,/,/,/,-2.4%
CCN1CCN(Cc2c(O)ccc3c(=O)c(Oc4ccccc4C(C)C)c(C(F)(F)F)oc23)CC1,/,-28.4%,3.8%,/,-1.5%
Cc1ccc(-c2noc(C3CCCN(C(=O)c4ccccc4Br)C3)n2)o1 (centres undefined),3.4%,?,-11.0%,41.6%,51.5%
CC(C)(C)c1ccc(C(=O)N2CCN(S(=O)(=O)c3ccc(Br)s3)CC2)cc1,-8.8%,-2.9%,16.8%,-17.0%,?
C=CCN1C(=O)NC(c2ccccc2)(C(F)(F)F)S/C1=C(\C#N)c1nnc(N2CCOCC2)n1-c1ccccc1 (centres undefined),89.0%,-20.1%,-1.3%,158.9%,31.6µM*
OC[C@@H]1CN(Cc2ccc(-c3ccccc3)cc2)C[C@H](n2cnc3c(NC4CCC4)ncnc32)O1,-20.4%,/,/,/,17.8µM*
Cc1ccc(C)c(NC(=O)N2CCc3cc(S(=O)(=O)N4CCC(C)CC4)ccc32)c1,/,4.7%,19.0%,/,-14.3%
N#Cc1ccc(NC(=O)CCc2ccc(S(=O)(=O)N3CCOCC3)cc2)cc1,10.2%,2.5%,-15.8%,-17.9%,28.2µM*
Cc1ccc(-n2c(=O)c3c4c(sc3n(CC(=O)Nc3cccc(Cl)c3)c2=O)CCCCC4)cc1C,/,-1.8%,-5.7%,/,-10.6%
Clc1ccc(C(c2ccccc2)N2CCN(c3ccccn3)CC2)cc1 (centres undefined),?,-0.8%,0.0%,-10.5%,?
Cc1cccc(N(CC(=O)NCc2ccccc2)C(=O)Cn2nnc(-c3ccc(C)o3)n2)c1,-5.6%,-13.8%,-17.6%,-14.3%,-14.5%
COC(=O)c1c(C)oc(C)c1S(=O)(=O)N1CCCC1,9.8%,50.1µM*,8.3%,-3.1%,-19.4%
CCCOc1cccc(C2C(C(=O)c3ccc(C)o3)=C(O)C(=O)N2CCN2CCOCC2)c1 (centres undefined),8.6%,?,?,-10.4%,13.1%
COc1cc(/C=C/C(=O)O)cc(S(=O)(=O)NCc2ccco2)c1OC,12.2%,31.6µM*,3.0%,-45.9%,54.8%

# Source: PubChem BioAssay (National Center for Advancing Translational Sciences (NCATS))
